From PubChem BioAssay (Tox21)
Records with an inconclusive call do not appear. Active and inactive are the calls of the source. The call rests on the fitted dose curve; in most records, active means well fitted cell-killing curve with a large enough effect in the repeat runs; inconclusive means weak or mixed curves, or effect the other way; inactive means flat fitted curve, though single readings scatter.

Assay: Nuclear factor erythroid 2-related factor 2/antioxidant responsive element (Nrf2/ARE) small molecule agonists: qHTS cell viability counter screen in human keratinocytes (AID 1919968); further: nearly all actives have a fitted effect of over 55% in size
Conditions: KeratinoSens HaCaT ARE cells viability, CellTiter-Fluor, 24 h; series mostly up to 92.4 µM; activity change, negative = cytotoxicity: at the top concentration
From the text: U.S. Tox21 Program National Center for Advancing Translational Sciences [NCATS] Division of Preclinical Innovation [DPI] U.S. Environmental Protection Agency [EPA] National Institutes of Environmental Health Sciences [NIEHS] National Toxicology Program [NTP] U.S. Food and Drug Administration [FDA] Tox21 Assay Overview: Oxidative stress has been implicated in the pathogenesis of a variety of diseases ranging from cancer to neurodegeneration. The antioxidant response element (ARE) signaling pathway plays an important role in the amelioration of oxidative stress. The KeratinoSens (Givaudan, Switzerland) is an in vitro test method which quantifies luciferase induction as a measure of activation of Keap1-Nrf2-antioxidationt/electrophile response element (ARE) dependant pathway in HaCaT human keratinocytes stably transfected with a selectable plasmid. The KeratinoSens assay is a cell-based assay with a reporter cell line to detect potential skin sensitizers by their ability to induce the Nrf2/ARE-response. The activation of the report gene under culture conditions can be detected by ONE-Glo Luciferase Assay System (Promega, Madison, WI). This cell line has been used to screen the Tox21 10K compound library to identify agonists that induce oxidative stress. The cytotoxicity of the Tox21 compound library against the KS-ARE cell line was tested in parallel by measuring the cell viability using CellTiter- Fluor assay system (Promega, Madison, WI) in the same wells.
Tox21 Assay Protocol Summary: HaCaT derived cell line KeratinoSens were dispensed at 1,500 cells/5uL/well in 1536-well white wall/solid bottom plates using a Multidrop Combi (ThermoFisher Scientific, Waltham, MA) dispenser. After the assay plates were incubated at 37 C/5% CO2 for 5 h, 23 nL of compounds dissolved in DMSO, positive controls or DMSO only was transferred to the assay plate by a pintool workstation (Kalypsys, San Diego, CA). The plates were incubated at 37 C/5% CO2 for 23 h, followed by addition of 1uL/well of CellTiter-Fluor reagent into the assay plates using a Flying Reagent Dispenser (Aurora Discovery, San Diego, CA) for cell viability readout that measures cytotoxicity. After 1 h incubation at 37 C/5% CO2 the fluorescence intensity was measured using a ViewLux (PerkinElmer, Shelton, CT) plate reader.
On the % scale 0 is the no-effect control and ±100 the full control effect; potency means the concentration at half of the fitted maximal effect.

| SMILES | Potency | activity change, negative = cytotoxicity |
| --- | --- | --- |
| O=C1c2c(O)ccc([N+](=O)[O-])c2C(=O)c2c([N+](=O)[O-])ccc(O)c21 | 15.2 µM (active) |  |
| C=C(C)C1CC=C(C)C(=O)C1 (stereo not given) |  | -0.964% (inactive) |
| CCCCCCCC/C=C/CCCOC(C)=O |  | 6.74% (inactive) |
| CCCCCC(CO)CCC (stereo not given) |  | 7.41% (inactive) |
| CC(C)C(O)(c1ccc(OC(F)(F)F)cc1)c1cncnc1 (stereo not given) |  | 3.1% (inactive) |
| CC(O)C1CCCCC1 (stereo not given) |  | -2.53% (inactive) |
| Cc1cc(C)c(N)cc1C |  | -0.763% (inactive) |
| O=CNc1ccccc1 |  | -0.325% (inactive) |
| O=C(Cl)c1cccc([N+](=O)[O-])c1 |  | 5.31% (inactive) |
| CO/N=C(/C(=O)N[C@@H]1C(=O)N2C(C(=O)O)=C(Cn3nnc(C)n3)CS[C@H]12)c1csc(N)n1 |  | 9.44% [at 42.5 µM] (inactive) |
| CC(=O)[C@H]1[C@H](C#N)C[C@H]2[C@@H]3CC=C4C[C@@H](O)CC[C@]4(C)[C@H]3CC[C@@]21C |  | 2.15% [at 42.5 µM] (inactive) |
| O=C(CCCN1CCN(c2ccc(F)cc2)CC1)NC1c2ccccc2CSc2ccccc21 (stereo not given) |  | -8.12% [at 42.5 µM] (inactive) |
| O=[N+]([O-])c1cc(C2CCCCC2)c(O)c([N+](=O)[O-])c1 | 19.3 µM (active) |  |
| O=C1CCCCCCCCCCCCCCO1 |  | 1.5% (inactive) |
| Cc1ccc(N)cc1S(=O)(=O)O |  | 1.26% (inactive) |
| C1=CC2C3C=CC(C3)C2C1 (stereo not given) |  | -0.904% (inactive) |
| Cc1ccc(C(N)=O)cc1N |  | 0.921% (inactive) |
| CC(=O)OCC(=O)[C@@]1(O)CC[C@H]2[C@@H]3CCC4=CC(=O)CC[C@]4(C)[C@H]3C(=O)C[C@@]21C |  | 10.5% [at 42.5 µM] (inactive) |
| CCCCc1cc2ccccc2c(OCCN(C)C)n1 |  | 1.03% [at 42.5 µM] (inactive) |
| CCCCC(CC)COC(=O)c1ccccc1 (stereo not given) |  | 3.49% (inactive) |

| SMILES | Potency | activity change, negative = cytotoxicity |
| --- | --- | --- |
| CC(C)CC(C)(C)C |  | -4.12% (inactive) |
| NC(N)=NCCC[C@H](N)C(=O)O |  | -4.64% [at 8.39 µM] (inactive) |
| COC(C)CCO (stereo not given) |  | -6.61% (inactive) |
| COc1cccc2sc(N)nc12 |  | -1.48% (inactive) |
| O=C(c1ccccc1)C1CCCCC1 |  | -6.35% (inactive) |
| CCCCC=O |  | 0.543% (inactive) |
| CC1(C)CC(=O)CC(C)(C)N1 |  | 1.32% (inactive) |
| CN(C)CC[C@@H](c1ccc(Cl)cc1)c1ccccn1 |  | 0.0788% [at 42.5 µM] (inactive) |
| BrCCOc1ccccc1 |  | -0.34% (inactive) |
| CCCCCCCCn1sc(Cl)c(Cl)c1=O | 13.7 µM (active) |  |
| CCCCNC(=O)NCCCC |  | -0.013% (inactive) |
| Cc1ccc(NC=O)c(C)c1 |  | 4.67% (inactive) |
| O=C(c1ccccc1)C1CCC1 |  | -1.26% (inactive) |
| CC(C)(C)CC(C)(C)c1ccc(OCCO)cc1 |  | -22% (inactive) |
| Cc1cccc(Nc2ccccc2)c1 |  | 0.441% (inactive) |
| O=C1CCCCCCCCCCCC(=O)OCCO1 |  | 1.26% (inactive) |
| C=CCOC(=O)c1ccc(C(=O)OCC=C)c(C(=O)OCC=C)c1 |  | 4.62% (inactive) |
| COc1ccccc1OCC1CNC(=O)O1 (stereo not given) |  | -3.94% [at 42.5 µM] (inactive) |
| OC(CN1CCC(Cc2ccc(F)cc2)CC1)c1ccc(Cl)cc1 (stereo not given) | 29.8 µM (active) |  |
| CCCCCOC(=O)COc1cc(N2C(=O)C3=C(CCCC3)C2=O)c(F)cc1Cl |  | 0.878% (inactive) |
